# Test results from PubChem BioAssay (NCATS).
# Records with an inconclusive call do not appear. Where a call stands in place of a potency, no number is given. Unmarked numbers belong to inactive results. Activity calls are given as the source filed them. Calls follow the shape of the dose curve; as a rule, active = well fitted curve in the direction sought with a large enough effect; inconclusive = small, poorly fitted or top-dose-only effect, or another doubt; inactive = no such curve, though single readings can be large; an effect the other way counts as inactive or inconclusive. Where a SMILES comes first, the peptide text is derived from it. [ ]: non-standard residue; d: D form. dPhe(4-Cl) = N[C@H](Cc1ccc(Cl)cc1)C(=O)O; d2Nal = N[C@H](Cc1ccc2ccccc2c1)C(=O)O; dCit = NC(=O)NCCC[C@@H](N)C(=O)O; d3Pal = N[C@H](Cc1cccnc1)C(=O)O
# Key:
# [1] = qHTS to identify inhibitors of the type 1 interferon - major histocompatibility complex class I in skeletal muscle: primary screen against the NCATS Mechanism Interrogation Plate v5.0 (MIPE) Libary (AID 1347411); also: nearly all actives have a fitted effect of over 65% in size; also: potency is read from the fitted curve at half-maximal effect
# Procedure, shortened: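 Cells were genome-edited human myoblasts carrying a HiBit tag on endogenous HLA-B. They were treated with IFN-beta (4.0 ng/ml) and titrated compounds (top 46 uM) for 24 hrs before lytic HiBiT detection.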
# [2] = biological target: Calcium and integrin-binding protein 1 (Homo sapiens) (UniProt Q99828); assay: Primary qHTS for Identification of Calcium Integrin Binding Protein 1 (CIB1) Competitor (AID 1508620);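 also: GST tagged CIB1 binding a fluorescein labelled alphaIIb integrin peptide tracer; top concentration of the series differs between compounds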
# Procedure, shortened: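 Fluorescence polarization competition: GST-tagged CIB1 (1 uM final) preincubated with compound 15 min at room temperature, then FITC-labelled alphaIIb peptide (100 nM final) added. After 15 min at room temperature, polarization read at Ex 480/Em 540.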
# [3] = qHTS to identify inhibitors of the type 1 interferon - major histocompatibility complex class I in skeletal muscle: primary screen against the NCATS Pharmaceutical Collection (AID 1347407);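 also: luminescence of HiBiT knocked into endogenous HLA-B as interferon-induced MHC class I level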
# Procedure, shortened: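 Immortalized human myoblasts (C25cl48) with HiBiT knocked into endogenous HLA-B*08:01 were stimulated with 4 ng/ml IFN-beta and treated with compounds (8-point, 1:5, top 46 uM final) for 24 h at 37 C; HiBiT lytic luminescence read.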
# [4] = biological target: Protein phosphatase 1D (Homo sapiens) (UniProt O15297); assay: RapidFire Mass Spectrometry qHTS Assay for Modulators of WT P53-Induced Phosphatase 1 (WIP1) (AID 1347424);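 also: amount of dephosphorylated VEPPL-S-QETFS peptide product formed by WIP1; series mostly up to about 63 µM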
# Procedure, shortened: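 10 nM WIP1 preincubated with compounds 1 hr at room temperature in pH 7.5 Tris buffer with 30 mM MgCl2, 1 mM TCEP; 2 uM VEPPL-pS-QETFS phosphopeptide for 5 min, formic acid quench; dephosphorylated product quantified by RapidFire MS against labelled standard.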
# [5] = biological target: Protein phosphatase 1D (Homo sapiens) (UniProt O15297); assay: Rhodamine-PBP qHTS Assay for Modulators of WT P53-Induced Phosphatase 1 (WIP1) (AID 1347425)
# Procedure, shortened: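 5 nM WIP1 + 10 uM Rh-PBP, 50 mM Tris pH 7.5, 30 mM MgCl2, 1 mM TCEP, 0.1 mM EGTA, BSA; cpds pinned, 1 hr RT; + 10 uM phosphopeptide; fluorescence 1-min reads x 11 min; delta = f1 - f0.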
# [6] = Primary qHTS for inhibitors of La Crosse Virus (LACV) - induced cell death in SH-SY5Y cells (AID 1508616);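 also: top concentration of the series differs between compounds; higher means more rescue of cells from virus-induced death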
# Procedure, shortened: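 Readout was luminescence from ATPLite 1step added after a 6-day LACV infection (0.01 MOI) of SH-SY5Y cells that had received pin-transferred compound 24 hr after seeding.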
# [7] = biological target: Calcium and integrin-binding protein 1 (Homo sapiens) (UniProt Q99828); assay: Confirmatory qHTS for Identification of Calcium Integrin Binding Protein 1 (CIB1) Competitor (AID 1508617); settings: CIB1 binding competition assay, biochemical qHTS; also: potency is read from the fitted curve at half-maximal effect; nearly all actives have a fitted effect of over 65% in size
# Procedure, shortened: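 Confirmatory qHTS measures displacement of a FITC-alphaIIb peptide (100 nM) from CIB1-GST (1 uM) by fluorescence polarization. Calcium-containing HEPES buffer, pH 7.4; two 15 min room-temperature incubations.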
# Chain of Protein phosphatase 1D (Homo sapiens) (O15297 whole entry, looked up): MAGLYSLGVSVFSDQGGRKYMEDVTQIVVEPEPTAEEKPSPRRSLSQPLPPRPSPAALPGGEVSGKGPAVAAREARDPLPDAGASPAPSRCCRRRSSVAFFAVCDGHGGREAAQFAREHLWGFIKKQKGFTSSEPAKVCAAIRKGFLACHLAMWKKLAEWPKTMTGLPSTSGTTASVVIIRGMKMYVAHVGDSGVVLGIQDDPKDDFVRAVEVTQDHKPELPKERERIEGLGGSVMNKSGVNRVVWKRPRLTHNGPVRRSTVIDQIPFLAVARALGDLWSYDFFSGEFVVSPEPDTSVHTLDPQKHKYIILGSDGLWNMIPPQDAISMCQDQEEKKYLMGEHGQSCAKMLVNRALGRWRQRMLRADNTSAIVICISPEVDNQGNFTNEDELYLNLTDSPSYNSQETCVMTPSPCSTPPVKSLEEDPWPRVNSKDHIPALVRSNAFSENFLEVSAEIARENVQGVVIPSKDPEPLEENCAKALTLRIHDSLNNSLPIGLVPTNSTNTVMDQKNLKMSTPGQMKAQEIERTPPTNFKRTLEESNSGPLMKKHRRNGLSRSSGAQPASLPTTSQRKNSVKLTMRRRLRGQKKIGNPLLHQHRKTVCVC
# Chain of Calcium and integrin-binding protein 1 (Homo sapiens) (Q99828 whole entry, looked up): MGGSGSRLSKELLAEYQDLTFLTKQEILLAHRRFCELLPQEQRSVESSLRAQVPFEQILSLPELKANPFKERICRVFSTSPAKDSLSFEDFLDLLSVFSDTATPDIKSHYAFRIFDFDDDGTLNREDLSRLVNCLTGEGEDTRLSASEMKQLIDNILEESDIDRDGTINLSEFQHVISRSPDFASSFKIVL
compound,measurement,setting,value
Nc1ccc(/C=C/C(=O)NCc2cc3cc(-c4ccc(C(=O)N5CCC(F)(F)CC5)cc4)cc(-c4ccc(F)cc4)c3o2)cn1,Potency,[1],inactive
same,Potency,[2],inactive
Cc1ccc(NC(=O)Nc2cc(C(F)(F)F)ccc2F)cc1Nc1ccc2c(c1)NC(=O)/C2=C\c1ccc[nH]1,Potency,[1],23.4 µM (active)
same,Potency,[2],inactive
CCOCCOC(=O)/C=C/c1ccc(OC)cc1,outcome,[3],inactive
same,Potency,[4],inactive
same,outcome,[5],inactive
same,Potency,[2],inactive
O=C(/C=C/c1cccc(S(=O)(=O)Nc2ccccc2)c1)NO,Potency,[1],2.34 µM (active)
same,Potency,[2],inactive
CCOc1cc2ncc(C#N)c(Nc3ccc(F)c(Cl)c3)c2cc1NC(=O)/C=C/CN(C)C,Potency,[1],2.62 µM (active)
same,Potency,[2],inactive
CC(C)c1c2cc(-c3ccnc(NC4CCC(NC5CCOCC5)CC4)n3)ccc2nn1C (configuration not stated),Potency,[1],0.104 µM (active)
same,Potency,[2],inactive
COc1cc(C(=O)NC2CCN(C)CC2)c(F)cc1Nc1ncc2c(n1)N(C1CCCC1)CC(F)(F)C(=O)N2C,Potency,[1],14.7 µM (active)
same,Potency,[2],inactive
COc1cc2ncnc(Nc3ccc(F)c(Cl)c3)c2cc1NC(=O)/C=C/CN1CCCCC1,Potency,[1],7.39 µM (active)
same,Potency,[2],inactive
CCC(C(=O)O)c1ccc(N2Cc3ccccc3C2=O)cc1 (configuration not stated),Potency,[4],inactive
same,outcome,[5],inactive
same,outcome,[6],inactive
CCN(CC)CCN(Cc1ccc(-c2ccc(C(F)(F)F)cc2)cc1)C(=O)Cn1c(SCc2ccc(F)cc2)nc(=O)c2c1CCC2,Potency,[7],35.5 µM (active)
O=C(O)/C=C/c1cc2c(cc1O[C@@H]1O[C@H](CO)[C@@H](O)[C@H](O)[C@H]1O)OCO2,Potency,[2],inactive
O=C(O)C(O[C@@H]1O[C@H](CO[C@@H]2O[C@H](CO)[C@@H](O)[C@H](O)[C@H]2O)[C@@H](O)[C@H](O)[C@H]1O)c1ccccc1 (some centres not stated),Potency,[2],inactive
CCC(Nc1ncnc2nc[nH]c12)c1nc2cccc(F)c2c(=O)n1-c1ccccc1 (configuration not stated),Potency,[2],inactive
CCOc1cc(C)c(Cl)cc1S(=O)(=O)n1cnc2ccccc21,Potency,[2],inactive
O=C(Nc1ccc(-c2ccncc2)cc1)N[C@H](CO)c1ccccc1,Potency,[2],inactive
CCc1cccc(CC)c1NC(=O)c1nn(C)c2c1CCc1cnc(Nc3ccc(C(=O)NC4CCN(C)CC4)cc3OC(F)(F)F)nc1-2,Potency,[2],inactive
CC(=O)N[C@H](Cc1ccc2ccccc2c1)C(=O)N[C@H](Cc1ccc(Cl)cc1)C(=O)N[C@H](Cc1cccnc1)C(=O)N[C@@H](CO)C(=O)N[C@@H](Cc1ccc(O)cc1)C(=O)N[C@H](CCCNC(N)=O)C(=O)N[C@@H](CC(C)C)C(=O)N[C@@H](CCCN=C(N)N)C(=O)N1CCC[C@H]1C(=O)N[C@H](C)C(N)=O (Ac-[d2Nal][dPhe(4-Cl)][d3Pal]SY[dCit]LRP[dA]-NH2),Potency,[2],inactive
COc1cc(O)c2c(c1)C1=CC(O)C(O)CC1(C)OC2=O (configuration not stated),Potency,[2],inactive
CC(C)[C@@H]1C(=O)N(S(C)(=O)=O)[C@@H]2CCN(C(=O)/C=C/CN3CCCCC3)[C@H]21,Potency,[2],inactive
C[C@@H]1O[C@@H](O[C@H]2[C@H](O)[C@@H](O)[C@H](OC[C@H]3O[C@@H](OC(=O)[C@]45CCC(C)(C)C[C@H]4C4=CCC6[C@@]7(C)CC[C@H](O[C@@H]8OC[C@H](O)[C@H](O[C@@H]9O[C@H](CO)[C@@H](O)[C@H](O)[C@H]9O)[C@H]8O)[C@@](C)(CO)C7CC[C@@]6(C)[C@]4(C)CC5)[C@H](O)[C@@H](O)[C@@H]3O)O[C@@H]2CO)[C@H](O)[C@H](O)[C@H]1O (some centres not stated),"activity change, negative = inhibition",[2],1.27% [at 12.4 µM]
CC(C)=CCC[C@](C)(O)[C@H]1CC[C@]2(C)[C@@H]1[C@H](O)CC1[C@@]3(C)CC[C@H](O)C(C)(C)[C@@H]3[C@@H](O[C@@H]3O[C@H](CO)[C@@H](O)[C@H](O)[C@H]3O[C@@H]3O[C@H](CO)[C@@H](O)[C@H](O)[C@H]3O)C[C@]12C (some centres not stated),Potency,[2],inactive
CC1(C)CC[C@]2(C(=O)O[C@@H]3O[C@H](CO)[C@@H](O)[C@H](O)[C@H]3O)CC[C@]3(C)C(=CCC4[C@@]5(C)CC[C@H](O[C@@H]6O[C@H](C(=O)O)[C@@H](O)[C@H](O)[C@H]6O)[C@@](C)(CO)C5CC[C@]43C)C2C1 (some centres not stated),Potency,[2],inactive
COC(=O)C1=CO[C@@H](O[C@@H]2O[C@H](CO)[C@@H](O)[C@H](O)[C@H]2O)[C@H]2[C@@H]1C=C[C@@]21C=C([C@H](C)O)C(=O)O1,Potency,[2],inactive
CC1(C=O)CC[C@]2(C(=O)O[C@@H]3O[C@H](CO)[C@@H](O)[C@H](O)[C@H]3O)CC[C@]3(C)C(=CCC4[C@@]5(C)C[C@H](O)[C@H](O[C@@H]6OC[C@@H](O)[C@H](O)[C@H]6O)[C@@](C)(CO)C5CC[C@]43C)C2C1 (some centres not stated),Potency,[2],inactive
C/C=C/C=C/C=C/C(=O)OC1C=C(C=O)C(O)(C(=O)O)C2(C)CCCC(C)(C)C12 (configuration not stated),Potency,[2],inactive
CC1=CC(=O)CC(C)(C)C1CCC(C)O[C@@H]1O[C@H](CO[C@@H]2OC[C@@H](O)[C@H](O)[C@H]2O)[C@@H](O)[C@H](O)[C@H]1O (some centres not stated),Potency,[2],inactive
CC(=O)O[C@@H]1[C@@H](CO)O[C@@](CO)(O[C@H]2O[C@H](COC(=O)/C=C/c3ccccc3)[C@@H](O)[C@H](O)[C@H]2O)[C@H]1O,Potency,[2],inactive
C/C=C/C=C/C(=O)N1CC[C@]23c4ccccc4N[C@H]4N(C)c5cccc6c5[C@@]42CCN([C@H]6C2OC2(C)C)[C@H]13 (some centres not stated),Potency,[2],inactive
OC[C@H]1O[C@@H](O[C@H]2[C@H](OCc3ccccc3)O[C@H](CO[C@@H]3OC[C@@H](O)[C@H](O)[C@H]3O)[C@@H](O)[C@@H]2O)[C@H](O)[C@@H](O)[C@@H]1O,Potency,[2],inactive
CC(=O)NC1C(OC(C)(C)C2CCC3(C)C=C(C4CCC5C4(C)CC(O)C4OC(C(C)(C)O)CCC45C)CCC3O2)OC(CO)C(O)C1O (configuration not stated),Potency,[2],inactive
CC1(C)CCC2(C(=O)OC3OC(CO)C(O)C(O)C3O)CCC3(C)C(=CCC4C5(C)CCC(OC6OC(C(=O)O)C(OC7OC(CO)C(O)C(O)C7O)C(OC7OC(CO)C(O)C(O)C7O)C6O)C(C)(C)C5CCC43C)C2C1 (configuration not stated),Potency,[2],inactive
COc1cc2ncnc(Nc3cccc(O)c3)c2cc1OC,Potency,[2],inactive
C=C1C(=O)OC2C1CCC(=C)C1CC(OC(C)=O)C(=C)C12 (configuration not stated),Potency,[2],inactive
CC(C)NCC(C(=O)N1CCN(c2ncnc3c2C(C)CC3O)CC1)c1ccc(Cl)cc1 (configuration not stated),Potency,[2],inactive
CC1(C)CC[C@]23CO[C@@]4(CCC5[C@@]6(C)CC[C@H](O[C@@H]7OC[C@H](O[C@@H]8O[C@H](CO)[C@@H](O)[C@H](O)[C@H]8O)[C@H](O)[C@H]7O[C@@H]7O[C@H](CO)[C@@H](O[C@@H]8O[C@H](CO)[C@@H](O)[C@H](O)[C@H]8O)[C@H](O)[C@H]7O)[C@@](C)(CO)C6CC[C@@]5(C)[C@]4(C)C[C@H]2OC2OCC(O)C(O)C2O)C3C1 (some centres not stated),"activity change, negative = inhibition",[2],-6.44% [at 12.4 µM]
